Here are results for six molecules from PubChem BioAssay (Tox21).

Results filed as inconclusive are left out. Active and inactive are the calls of the source. Unless noted, calls follow the shape of the dose curve; as a rule, active = well fitted curve in the direction sought with a large enough effect in the repeat runs; inconclusive = weak or mixed curves; inactive = no such curve, though single readings can be large; an effect the other way counts as inactive or inconclusive.

Assay [1] is described as follows: qHTS assay to identify small molecule agonists of the RXR signaling pathway - cell viability counter screen (AID 1159529). Also: series mostly up to about 77 µM; nearly all actives have a fitted effect of over 50% in size. Summed up: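 RXR-alpha-UAS-bla HEK 293T cells in medium with 2% charcoal-stripped FBS were pre-incubated 5 hr, then compound-treated 16 hr at 37 C. Viability was read by CellTiter-Glo luminescence in the same wells as the beta-lactamase assay, with tetraoctyl ammonium bromide as positive control.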
In general terms: Quantitative high-throughput screening tests each substance at several concentrations.

Assay [2] can be described thus: qHTS assay to identify small molecule antagonists of the retinoid acid receptor (RAR) signaling pathway - cell viability counter screen (AID 1159551). Also: nearly all actives have a fitted effect of over 35% in size. Summed up:
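C3RL4 RARE-luciferase line; cpds + retinol 1 uM final, 6 h, 37 C/5% CO2; CellTiter-Glo ATP luminescence, 30 min RT.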

Assay [3] deals with Nuclear receptor subfamily 1 group I member 3 (Homo sapiens) (UniProt Q14994). As to the kind of experiment: qHTS assay to identify small molecule agonists of the constitutive androstane receptor (CAR) signaling pathway (AID 1224839). Also: nearly all actives have a fitted effect of over 15% in size. Also: potency is read from the fitted curve at half-maximal effect. The method in brief:
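HepG2 cells stably co-transfected with hCAR and a CYP2B6-2.2kb luciferase reporter; compounds at 15 concentrations with 0.75 uM PK11195 present. After 24 hr at 37 C, luciferase read by ONE-Glo luminescence.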

Assay [4] can be described thus: qHTS assay to identify small molecule antagonists of the estrogen related receptor signaling pathway with the pleiotropic PPARgamma coactivator (PGC) from Tox21 10K library - cell viability counter screen (AID 1224840; active = well fitted cell-killing curve with a large enough effect in the repeat runs, not every such curve was filed as active; also: nearly all actives have a fitted effect of over 40% in size). Summed up:
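Fluorescence read-out of CellTiter-Fluor viability reagent, added after cells had been exposed to compound in DMSO for 17.5 h at 37 C; 30 min development at 37 C/5% CO2. Cells: PGC/ERR line, 2,000/well.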

A short description of assay [5]: qHTS RealTime-Glo MT Cell Viability Assay in HepG2 cells - 8 hour (AID 1224873). Also: nearly all actives have a fitted effect of over 55% in size. Summed up:
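HepG2 cells (600/well) mixed with RealTime-Glo MT reagent, settled 5 h at 37 C/5% CO2 before compound addition. Nonlytic NanoLuc luminescence from viable-cell prosubstrate reduction read repeatedly during 40 h treatment at 37 C.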

Assay [6] is described as follows: A CellTox Green Cytotoxicity Assay to monitor cytotoxicity in HEK293 cells - 24 hour (AID 1224875). Also: nearly all actives have a fitted effect of over 45% in size. Also: potency is read from the fitted curve at half-maximal effect. The method in brief: (§1)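 Read-out: fluorescence of a cell-impermeant cyanine dye staining DNA of dead cells, proportional to cytotoxicity. HEK293, 600 cells/well with reagent, compound (23 nL DMSO) added after 5 h; reads at 0, 8, 16, 24, 32, 40 h.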
A short description of assay [7]: qHTS assay to identify small molecule agonists of the androgen receptor (AR) signaling pathway in the presence of an antagonist - cell viability counter screen (AID 1259379). Also: nearly all actives have a fitted effect of over 25% in size. Also: potency is read from the fitted curve at half-maximal effect. The method in brief:
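Viability counter screen: CellTiter-Fluor fluorescence, measured in the same wells as the luciferase read-out. MDA-kb2 cells, 3,000/well, with nilutamide at 3.0uM final and compounds at 15 concentrations, 16 hr at 37C, 0% CO2.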

Assay [8] in a line: qHTS assay to identify small molecule antagonists of the estrogen receptor beta (ER-beta) signaling pathway - cell viability counter screen (AID 1259382).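 Also: HEK293T cells carrying ER-beta-UAS-bla reporter stimulated with estradiol; series mostly up to about 92 µM; nearly all actives have a fitted effect of over 55% in size.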 The method in brief: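 Luminescent ATP read-out (CellTiter-Glo, 30 min, RT) taken in the same wells as the bla reporter assay. HEK293T ER-beta-UAS-bla cells in 2% charcoal-stripped FBS were exposed to compounds with 1nM E2 for 16 hr at 37C.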

Assay [9] deals with Thyrotropin receptor (Homo sapiens) (UniProt P16473). As to the kind of experiment: qHTS assay to identify small molecule antagonists of the thyroid stimulating hormone receptor (TSHR) signaling pathway (AID 1259385; calls by dose curve; also: nearly all actives have a fitted effect of over 20% in size). Summed up: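 TSHR-HEK293 cells (800/well) plated 18 h, then compounds with Ro20-1724 and TSH at 1.5 ng/mL final, 30 min at room temperature. cAMP quantified by HTRF (cAMP-d2/anti-cAMP-cryptate, 1 h); 15 concentrations in triplicate.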

The target of assay [10] is Progesterone receptor (Homo sapiens) (UniProt P06401). As to the kind of experiment: qHTS assay to identify small molecule agonists of the progesterone receptor (PR) signaling pathway (AID 1346784; calls by dose curve; also: nearly all actives have a fitted effect of over 30% in size). The method in brief:
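PR-UAS-bla HEK 293T cells (beta-lactamase reporter under UAS) in 2% charcoal-stripped FBS, dosed with 23 nL compound after 6 hr, incubated 16hr at 37C. LiveBLAzer B/G FRET substrate added, fluorescence read after 2 hours.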

Assay [11] can be described thus: qHTS assay to identify small molecule antagonists of the progesterone receptor (PR) signaling pathway - cell viability counter screen (AID 1346798). Also: series mostly up to about 92 µM; nearly all actives have a fitted effect of over 50% in size. The method in brief:
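PR-UAS-bla HEK293T cells, 3,000/well in 2% charcoal-stripped FBS medium, dosed with compounds plus R5020 agonist and incubated 16 h at 37C. Viability then measured in the same wells by CellTiter-Glo luminescence after 30 min at RT.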

For assay [12], the target named is Thyrotropin-releasing hormone receptor (Homo sapiens) (UniProt P34981). Kind of assay: qHTS assay to identify small molecule agonists of the thyrotropin-releasing hormone receptor (TRHR) signaling pathway (AID 1346891; calls by dose curve; also: series mostly up to about 58 µM). Summed up: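 HEK293 cells expressing TRHR plated 18 h at 37 C/5% CO2, calcium dye-loaded 2 h at 37 C, then compound added (agonist mode); kinetic calcium fluorescence read 3 min at 1 s intervals; 15 concentrations in triplicate.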

Assay [13] in a line: Human pregnane X receptor (PXR) small molecule agonists, qHTS cell viability counter screen (AID 1346977). Also: nearly all actives have a fitted effect of over 50% in size. Also: potency is read from the fitted curve at half-maximal effect. The method in brief: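 PXR-Luc HepG2 cells (2,000/well, 5% charcoal-stripped FBS) preincubated 5 hr, then exposed to compounds 24 hr at 37 C. Viability read in the same wells by CellTiter-Fluor fluorescence, reagent added at 23 hr, 1 hr incubation.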
A short description of assay [14]: Caspase-3/7 induction in CHO-K1 cells by small molecules, qHTS cell viability counter screen (AID 1346979). Also: nearly all actives have a fitted effect of over 35% in size. Also: potency is read from the fitted curve at half-maximal effect. The method in brief: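 Wild-type CHO-K1 cells (1,500/well) treated with compound after 5 h plating; after 16 h at 37C, viability read as CellTiter-Fluor fluorescence following 1 h reagent incubation, in the same wells as the caspase read.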
Assay [15] is described as follows: Caspase-3/7 induction in HepG2 cells by small molecules, qHTS cell viability counter screen (AID 1346981). Also: nearly all actives have a fitted effect of over 30% in size. Also: potency is read from the fitted curve at half-maximal effect. The method in brief:
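Fluorescence read-out of live-cell protease activity (CellTiter-Fluor) after 1 hr with reagent. This was measured in the same wells as the caspase-3/7 luminescence, on HepG2 cells exposed to DMSO-dissolved compounds for 16 hr at 37 C.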

The target of assay [16] is Cytochrome P450 2D6 (Homo sapiens) (UniProt P10635). Kind of assay: Cytochrome P450 Family 2 Subfamily D Member 6 (CYP2D6) small molecule antagonists: luciferase reporter qHTS assay (AID 1671196). Also: nearly all actives have a fitted effect of over 50% in size. Also: potency is read from the fitted curve at half-maximal effect. The method in brief:
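Luminogenic proluciferin substrate, CYP2D6 enzyme; 10 min RT preincubation with compound, NADPH regeneration system added, 1 h RT. Stop/detection reagent, 20 min RT, luminescence read (RLU). Signal proportional to CYP activity.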
On the technique in general: In a reporter assay the amount or activity of a reporter protein is the signal.

Assay [17] in a line: qHTS assay to identify small molecule agonists of the hypoxia (HIF-1) signaling pathway - cell viability counter screen (AID 1224844; calls by dose curve; also: nearly all actives have a fitted effect of over 50% in size). Summed up:
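CellTiter-Glo luminescence read-out, 30 min RT, taken in the same wells as the beta-lactamase HRE reporter assay; HRE-bla ME-180 cells, 0.5% dialyzed FBS, 17 hr compound treatment at 37C, 5% CO2.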

Assay [18] in a line: qHTS RealTime-Glo MT Cell Viability Assay in HEK293 cells - 16 hour (AID 1224872). Also: nearly all actives have a fitted effect of over 50% in size. Also: potency is read from the fitted curve at half-maximal effect. The method in brief: (§2)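 Homogeneous bioluminescent viability format in HEK293 cells (600 cells/well). Following 5 h at 37 C/5% CO2, 23 nL compound was pintooled; the signal was measured repeatedly during 40 h incubation.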
Assay [19] is described as follows: A CellTox Green Cytotoxicity Assay to monitor cytotoxicity in HEK293 cells - 32 hour (AID 1224881). Also: nearly all actives have a fitted effect of over 40% in size. Also: potency is read from the fitted curve at half-maximal effect. Summed up:
as §1

The nature of assay [20]: qHTS RealTime-Glo MT Cell Viability Assay in HEK293 cells - 24 hour (AID 1224886). Also: nearly all actives have a fitted effect of over 50% in size. Also: potency is read from the fitted curve at half-maximal effect. The method in brief:
as §2

Chain of Progesterone receptor (Homo sapiens) (P06401 whole entry, looked up): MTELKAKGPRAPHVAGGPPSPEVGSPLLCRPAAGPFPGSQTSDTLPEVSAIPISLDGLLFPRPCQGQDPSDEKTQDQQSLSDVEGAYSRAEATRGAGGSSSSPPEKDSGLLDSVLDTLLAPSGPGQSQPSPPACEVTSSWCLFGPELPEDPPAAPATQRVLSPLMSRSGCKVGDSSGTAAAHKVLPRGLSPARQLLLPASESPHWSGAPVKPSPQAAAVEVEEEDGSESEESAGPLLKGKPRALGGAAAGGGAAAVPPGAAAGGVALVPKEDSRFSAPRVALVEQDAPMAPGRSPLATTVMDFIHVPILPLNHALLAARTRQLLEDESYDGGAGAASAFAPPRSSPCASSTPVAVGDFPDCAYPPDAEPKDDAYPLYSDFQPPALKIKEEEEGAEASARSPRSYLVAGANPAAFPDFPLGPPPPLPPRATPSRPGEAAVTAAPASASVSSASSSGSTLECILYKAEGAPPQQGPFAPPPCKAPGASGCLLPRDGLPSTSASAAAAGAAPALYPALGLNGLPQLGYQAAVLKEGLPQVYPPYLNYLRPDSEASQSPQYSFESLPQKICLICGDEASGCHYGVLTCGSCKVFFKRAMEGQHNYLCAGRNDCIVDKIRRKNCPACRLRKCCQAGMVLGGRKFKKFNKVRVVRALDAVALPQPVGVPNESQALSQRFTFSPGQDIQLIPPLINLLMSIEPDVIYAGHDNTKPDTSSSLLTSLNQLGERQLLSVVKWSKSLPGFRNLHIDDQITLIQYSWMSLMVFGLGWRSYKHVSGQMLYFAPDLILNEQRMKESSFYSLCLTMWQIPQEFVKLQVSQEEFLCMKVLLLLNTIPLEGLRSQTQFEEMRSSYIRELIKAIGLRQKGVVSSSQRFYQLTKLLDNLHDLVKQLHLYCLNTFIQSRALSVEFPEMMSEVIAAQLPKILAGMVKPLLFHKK
Chain of Thyrotropin-releasing hormone receptor (Homo sapiens) (P34981 whole entry, looked up): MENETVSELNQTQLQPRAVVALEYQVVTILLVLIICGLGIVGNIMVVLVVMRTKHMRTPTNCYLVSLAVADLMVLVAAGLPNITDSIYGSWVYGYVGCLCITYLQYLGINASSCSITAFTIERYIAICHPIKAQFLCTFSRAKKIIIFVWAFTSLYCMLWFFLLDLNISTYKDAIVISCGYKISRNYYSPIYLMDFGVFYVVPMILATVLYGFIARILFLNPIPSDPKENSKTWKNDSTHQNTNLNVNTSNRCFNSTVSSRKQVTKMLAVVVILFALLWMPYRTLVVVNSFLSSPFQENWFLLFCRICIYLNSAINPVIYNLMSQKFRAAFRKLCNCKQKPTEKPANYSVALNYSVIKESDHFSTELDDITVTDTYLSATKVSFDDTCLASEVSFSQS
Chain of Cytochrome P450 2D6 (Homo sapiens) (P10635 whole entry, looked up): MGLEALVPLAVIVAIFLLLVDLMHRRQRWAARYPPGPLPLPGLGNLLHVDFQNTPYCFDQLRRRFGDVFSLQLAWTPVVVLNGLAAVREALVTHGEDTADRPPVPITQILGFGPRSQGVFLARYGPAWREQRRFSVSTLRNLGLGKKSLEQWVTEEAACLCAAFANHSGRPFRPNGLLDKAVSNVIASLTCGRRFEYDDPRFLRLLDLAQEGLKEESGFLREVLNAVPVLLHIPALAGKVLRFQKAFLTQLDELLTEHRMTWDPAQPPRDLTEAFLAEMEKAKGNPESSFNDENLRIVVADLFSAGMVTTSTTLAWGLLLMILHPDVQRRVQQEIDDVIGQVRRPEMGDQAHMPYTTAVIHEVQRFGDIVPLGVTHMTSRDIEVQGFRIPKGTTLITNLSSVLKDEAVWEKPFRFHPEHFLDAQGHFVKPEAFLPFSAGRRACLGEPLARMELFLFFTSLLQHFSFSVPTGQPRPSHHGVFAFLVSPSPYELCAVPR
Chain of Thyrotropin receptor (Homo sapiens) (P16473 whole entry, looked up): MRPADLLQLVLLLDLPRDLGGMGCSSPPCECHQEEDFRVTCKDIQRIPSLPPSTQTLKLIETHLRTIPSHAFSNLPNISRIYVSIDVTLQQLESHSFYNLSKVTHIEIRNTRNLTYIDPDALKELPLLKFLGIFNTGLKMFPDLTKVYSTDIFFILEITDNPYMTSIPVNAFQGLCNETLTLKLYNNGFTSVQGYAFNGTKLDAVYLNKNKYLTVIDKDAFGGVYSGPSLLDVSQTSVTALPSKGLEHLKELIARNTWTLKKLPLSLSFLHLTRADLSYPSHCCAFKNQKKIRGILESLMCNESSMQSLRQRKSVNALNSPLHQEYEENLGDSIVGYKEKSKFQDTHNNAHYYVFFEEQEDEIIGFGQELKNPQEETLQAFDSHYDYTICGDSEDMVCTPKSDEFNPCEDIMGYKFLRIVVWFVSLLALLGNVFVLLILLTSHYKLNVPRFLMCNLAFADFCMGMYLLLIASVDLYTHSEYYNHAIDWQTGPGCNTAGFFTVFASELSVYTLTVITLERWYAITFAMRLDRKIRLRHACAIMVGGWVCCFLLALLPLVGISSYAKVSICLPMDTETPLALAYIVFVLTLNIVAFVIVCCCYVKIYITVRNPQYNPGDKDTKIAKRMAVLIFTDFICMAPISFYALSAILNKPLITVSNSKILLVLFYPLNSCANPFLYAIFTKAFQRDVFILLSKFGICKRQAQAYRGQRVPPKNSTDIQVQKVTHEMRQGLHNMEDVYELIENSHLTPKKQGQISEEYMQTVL
Chain of Nuclear receptor subfamily 1 group I member 3 (Homo sapiens) (Q14994 whole entry, looked up): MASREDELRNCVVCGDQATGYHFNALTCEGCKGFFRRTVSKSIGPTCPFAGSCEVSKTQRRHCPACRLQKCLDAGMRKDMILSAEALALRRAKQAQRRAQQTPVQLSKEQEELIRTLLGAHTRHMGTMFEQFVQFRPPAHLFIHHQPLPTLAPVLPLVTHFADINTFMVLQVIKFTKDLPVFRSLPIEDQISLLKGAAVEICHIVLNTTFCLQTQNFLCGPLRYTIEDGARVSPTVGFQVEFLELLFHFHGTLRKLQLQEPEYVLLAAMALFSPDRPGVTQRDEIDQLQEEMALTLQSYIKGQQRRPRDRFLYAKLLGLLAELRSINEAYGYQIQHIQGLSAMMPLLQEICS

Regarding `CNC(=O)Oc1cc(C)c(SC)c(C)c1`, the Potency entry in [1], in assay [2], in assay [4], in assay [5], in assay [7] and in assay [8] was “inactive” each time. The Potency result in assay [9], in [11], in [13], in assay [15] and in assay [16] was “inactive” throughout. Further, the values for the Potency in [3], in assay [6] and in assay [14] were 61.1 µM (active), 21.9 µM (active) and 54.5 µM (active), respectively. Further, the result in [10] and in assay [12] was inactive.
On to `N#Cc1cc([N+](=O)[O-])ccc1N`, for which the Potency entry in assay [1], in assay [2], in [17], in assay [18], in assay [5] and in assay [6] was “inactive” throughout. The Potency entry in [19], in [20], in assay [8], in [9], in [11] and in assay [16] was “inactive” each time. Besides, the molecule was called inactive in assay [10] and in assay [12]. Further, in assay [14], the Potency was 61.1 µM (active).
As to `CC1COC(Cn2cncn2)(c2ccc(Oc3ccc(Cl)cc3)cc2Cl)O1` (stereo not drawn), the Potency entry in assay [2], in assay [17], in assay [6] and in [19] was “inactive” throughout. Moreover, the Potency in assay [18] is 21.9 µM (active); in assay [20] it was 19.5 µM (active); in [7], 48.6 µM (active); in assay [13] it was 21.7 µM (active); in assay [14] it was 24.3 µM (active); in [15], 43.3 µM (active). The Potency in assay [16] was 39.9 µM (active).
As for `O=[N+]([O-])c1c(Cl)c(Cl)cc(Cl)c1Cl`, the Potency entry in [2], in [4], in [17], in assay [18], in assay [5] and in [20] was “inactive” throughout. Further, the Potency result in assay [7], in [8], in assay [11], in assay [13], in [14] and in assay [15] was “inactive” in each case. In addition, the values for the Potency in assay [6], in assay [19] and in [16] were 49 µM (active), 43.6 µM (active) and 35.6 µM (active), respectively. Further, the call in [10] was inactive.
`COc1cc(OC)c(OC)cc1C=O`: the Potency result in assay [1], in assay [2], in [3], in assay [4], in assay [5] and in assay [6] was “inactive” in each case. Besides, the Potency result in assay [19], in assay [20] and in assay [7] was “inactive” in each case. Further, the molecule was classed as inactive in assay [12]. In addition, the Potency in [16] is 19.4 µM (active).
As for `O=C(Nc1ccccc1-c1ccc(Cl)cc1)c1cccnc1Cl`, the Potency result in assay [2], in assay [4], in assay [5], in [7], in assay [13] and in assay [15] was “inactive” in each case. For the same molecule, the outcome in [10] and in [12] was inactive. Besides, the Potency in [16] is 30.4 µM (active).
